Data published in PubChem BioAssay AID430 (Sanford-Burnham Center for Chemical Genomics, 2006).
In all, about 63,000 compounds went through this assay and about 1,100 (1.7%) were called active. This is one part of a sample in which actives are shown more often than they occur. Results with a measured potency or affinity are listed apart. A number with no mark means an inactive call. Rule as the data show it: active = cytotoxicity above about 50%; inactive = the rest.

Experiment: HPDE-C7 pancreatic duct cell viability loss – fluorescence, HTS (AID 430);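 also: cells exposed to compound for 48 hours before viability readout; 0% = vehicle and 100% = reference cytotoxic drug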
Conditions: HPDE-C7 pancreatic duct cells viability, at 10 µM, active compounds read high

| Structure (SMILES) | cytotoxicity |
| --- | --- |
| CCCOc1ccc2ccccc2c1/C=N/n1c(C)nnc1-n1nc(C)cc1C | 41.9% |
| CCC(=O)Nc1ccc(S(=O)(=O)Nc2cccc(C)c2)cc1OC | 3.2% |
| COc1ccc(NC(=O)C2CCN(S(=O)(=O)c3cccc4cccnc34)CC2)cc1 | -6.3% |
| COc1ccc(CN(C(=O)c2ccccc2OC)C2CCS(=O)(=O)C2)cc1 (stereo not drawn) | -0.4% |
| CCOc1cccc(C(=O)Nc2cc(-c3nn4c(C)nnc4s3)ccc2C)c1 | -4.1% |
| CCc1nnc(NC(=O)c2cnccn2)s1 | -17.9% |
| Cc1ccc(C)c(C(=O)CSc2n[nH]c(C(C)C)n2)c1 | -7.1% |
| CCOc1ccc(NC(=O)CSc2nnc(Cc3cccn3C)n2-c2ccc(OC)cc2)cc1 | -17.3% |
| O=C(CC(SCCO)c1ccc(F)cc1)c1ccco1 (stereo not drawn) | 3.7% |
| CCCCNS(=O)(=O)c1ccc2nc(SCC(=O)Nc3sccc3C#N)[nH]c2c1 | 88.6% (active) |
| O=C(Nc1c(F)cc(F)cc1Br)c1cc(-c2ccc(O)cc2)on1 | 54.4% (active) |
| COc1ccc2[nH]c(C(=O)O)c(CCC(=O)O)c2c1 | 5.8% |
| COC(=O)c1cc(=O)n(Cc2ccco2)c(=Nc2ccc(F)c(Cl)c2)s1 | 82.7% (active) |
| COCCN1C(=O)C(=O)/C(=C(/O)c2ccc(OC(C)C)cc2)C1c1cccnc1 (stereo not drawn) | -2.7% |
| CCc1c(O)nc(SCC(=O)Nc2ccc(OC)cc2)n(C2CCCCC2)c1=O | -8.3% |
| O=C(Nc1ccc(N2CCOCC2)c(Cl)c1)c1c(F)c(F)c(F)c(F)c1F | 54.5% (active) |
| Cn1nnnc1Sc1ncnc2scc(-c3ccccc3)c12 | 2.6% |
| Cc1cc(N2CCN(C(=O)c3ccco3)CC2)n2nc(C)c(-c3ccc(Cl)cc3)c2n1 | 14.2% |
| Cc1ccc2oc(-c3ccc(NC(=O)c4cccnc4)cc3)nc2c1 | 51.4% (active) |
| Cc1nc(N)sc1-c1csc(Nc2ccccc2)n1 | 36.2% |
| CC(C)N1CC(C(=O)Nc2nc3ccccc3s2)CC1=O (stereo not drawn) | -0.4% |
| Cc1cc(Cl)ccc1OCC(=O)N1CC(C)CC(C)C1 (stereo not drawn) | -10.4% |
| Cc1ccc(NC(=O)CC(O)(C(F)(F)F)C(F)(F)F)c(Br)c1 | -3.8% |
| O=C(Nc1ccc(N2CCCCC2)cc1)c1ccc(F)cc1 | 23.5% |
| c1ccc(CCc2nc(-c3ccccn3)no2)cc1 | 6.2% |

| Structure (SMILES) | cytotoxicity |
| --- | --- |
| COc1ccc(C(=O)N2CCN(S(=O)(=O)c3ccc(C)cc3C)CC2)cc1OC | 2.4% |
| O=C(CSc1nnnn1C1CCCCC1)NCc1ccc2c(c1)OCO2 | 3.2% |
| COc1ccc(NC(=O)C2CCCN(c3c4c(nc5ncnn35)CCC4)C2)cc1 (stereo not drawn) | -37.1% |
| CCCC(=O)n1nc(-c2ccc(OC)cc2)nc1N | 11.5% |
| NS(=O)(=O)c1ccc(NC(=O)CSC2CCCCC2)cc1 | -4.6% |
| CCCC(C)NC(=O)c1ccc(F)cc1 (stereo not drawn) | -1.2% |
| Cc1ccccc1S(=O)(=O)Cc1ccc(C(=O)N2CCN(c3ncccn3)CC2)o1 | -19.4% |
| Cc1cc(N2C(=O)C(=O)/C(=C(/O)c3ccc(F)cc3)C2c2ccc(F)cc2)no1 (stereo not drawn) | 23.3% |
| CCOC(=O)c1c(C)oc2c1c(C=NCc1ccccn1)c(O)c1ccccc12 | 91% (active) |
| CCC(c1nnnn1C(C)(C)C)N(CCOC)Cc1cc2cccc(C)c2n2nnnc12 (stereo not drawn) | 5.7% |
| CCCC(=O)Nc1cc(-c2nn(C)c(=O)c3ccccc23)ccc1N1CCCCC1 | -10.2% |
| Cc1cccc2cc(CN(Cc3ccc(F)cc3)C(=O)N(C)C)c3nnnn3c12 | 5.9% |
| CCc1nc(SCC(=O)Nc2cc(C)on2)c2c(C)c(C)sc2n1 | -1.6% |
| COc1ccc(-n2c(Cc3cccn3C)nnc2SCC(=O)NC2CCCC2)cc1 | -16% |
| Cc1ccc(NC(=O)N2CCCC2C(=O)NCCc2ccccc2)cc1 (stereo not drawn) | -9.2% |
| COc1ccccc1S(=O)(=O)Cc1ccc(C(=O)N2CCN(c3cccc(Cl)c3)CC2)o1 | 60.8% (active) |
| O=C(CSc1ncnc2sc3c(c12)CCCCC3)NCc1ccco1 | -22.5% |
| COc1ccc(/C=N/n2cnnc2SCc2ccccc2)cc1 | 3.5% |
| CC1CCCCN1S(=O)(=O)c1ccc(C(=O)Nc2nnc(-c3ccccc3Cl)o2)cc1 (stereo not drawn) | 57.4% (active) |
| Cc1c(C(=O)OC2CCC(C)CC2)[nH]c2c1C(=O)CCC2 (stereo not drawn) | -8.8% |
| COc1ccc(C(=O)NCC(C)CN(C)C)cc1 (stereo not drawn) | -2.3% |
| COc1ccc(CN(C(=O)CSc2nnc(-c3ccccc3F)o2)c2ccc(F)cc2)cc1 | 6.6% |
| CCCCOCCCNC(=O)c1c(-c2ccccc2)noc1C | 6.3% |
| CCOc1cc2[nH]c(=S)n(CC3CCCN3CC)c(=O)c2cc1OCC (stereo not drawn) | 4.2% |
| Cc1cc(=O)oc2c(N)c(O)ccc12 | 3.2% |

| Structure (SMILES) | cytotoxicity |
| --- | --- |
| CCOC(=O)c1ccc(-n2[nH]c(-c3ccccc3)cc2=O)cc1 | 66.3% (active) |
| Cc1ccc(-n2c(SCC(=O)Nc3ccc4c(c3)OCO4)nnc2-c2ccoc2C)cc1 | 36.3% |
| CCC(C)Oc1cccc(C(=O)Nc2ccccc2N2CCOCC2)c1 (stereo not drawn) | 1.7% |
| Cc1cc2nc(-c3ccc(SCC(=O)N4CCOCC4)nc3)[nH]c2cc1C | -15.5% |
| CCOC(=O)c1ccc(NC(=O)c2cccc(S(=O)(=O)N3CCOCC3)c2)cc1 | 20.1% |
| CC1CCCCC1NC(=O)CSc1nnc(COc2ccccc2Cl)o1 (stereo not drawn) | -6.2% |
| Cc1cccn2c(=O)c3cc(C(=O)N4CCN(C(=O)c5ccco5)CC4)n(C)c3nc12 | 3.5% |
| COC(=O)c1ccc(NC(=O)CCN2CCN(c3ccccc3)CC2)cc1 | 37.6% |
| Cc1noc(C)c1C(=O)OCC(=O)c1c[nH]c2ccccc12 | 4.1% |
| Cc1nc2ccccc2n1-c1ccccc1 | -4% |
| CC(C)CCn1c(=O)c2ccccc2n2c(CN(C)Cc3ccccc3)nnc12 | -12.8% |
| COc1ccc(C(OC(=O)c2c(C)noc2C)C(=O)NC2CCCC2)cc1 (stereo not drawn) | 1.7% |
| CCN(CC)S(=O)(=O)c1ccc2[nH]cc(C(=O)NCCN3CCCCC3C)c(=O)c2c1 (stereo not drawn) | 0% |
| CCOc1ccccc1C1CC(=O)Nc2cc3c(cc21)OCO3 (stereo not drawn) | 59.7% (active) |
| CCC1CCCCN1C(=O)COC(=O)c1ccc(S(=O)(=O)N2CCOCC2)cc1 (stereo not drawn) | -5% |
| CCCS(=O)(=O)c1c(S(=O)(=O)CCC)c2ccccn2c1C(=O)OC | -3.7% |
| O=c1[nH]c(NCCCO)nc2c1C1(CCCC1)Cc1ccccc1-2 | 23.9% |
| Clc1ccccc1CN(Cc1ccccc1)c1ncnc2nc[nH]c12 | 82.7% (active) |
| CCc1nc2ccc(C(=O)NCc3ccco3)cc2nc1CC | 1.5% |
| CC(=O)Nc1ccc(S(=O)(=O)NCC2CCC(C(=O)N3CCCCCC3)CC2)cc1 (stereo not drawn) | -6.2% |
| Cc1nnc(NC(=O)c2ccc(-c3cccc(C(F)(F)F)c3)o2)s1 | -13.1% |
| CCOC(=O)CSC1=C(C#N)C(c2ccco2)C(C(=O)Nc2cccc(C(F)(F)F)c2)=C(C)N1 (stereo not drawn) | 12.4% |
| OC(CCN1CCCC1)(c1ccccc1)C1CCCCC1 (stereo not drawn) | 8.5% |
| O=C(CSc1nc2ccccc2s1)NC(=O)NCc1ccco1 | 82.9% (active) |
| O=C(CSc1nnc(NCc2ccccc2)s1)c1ccco1 | -4.8% |

| Structure (SMILES) | cytotoxicity |
| --- | --- |
| CCc1c(C)nc2ncnn2c1N1CCC(C(=O)Nc2cccc(C(C)=O)c2)CC1 | -7.9% |
| CCN1CCN(CCNC(=O)c2cn(C(C)c3ccccc3F)nn2)CC1 (stereo not drawn) | -5.9% |
| O=C1c2oc3ccccc3c(=O)c2C(c2cccc(O)c2)N1CCCN1CCOCC1 (stereo not drawn) | -13.7% |
| c1ccc(CSc2nnc3c(n2)OC(c2ccco2)Nc2ccccc2-3)cc1 (stereo not drawn) | -3.6% |
| CCOc1cc(NC(=O)c2ccco2)c(OCC)cc1NC(=O)Cc1cccc(OC)c1 | -10.3% |
| O=C(O)CCCC(=O)Nc1ccccc1Br | 5.7% |
| CCOC(=O)c1c(CN2CCN(C)CC2)n(C)c2cc(Br)c(OC)cc12 | -10.2% |
| Cc1nc2sc3c(c2c(=O)o1)CCCC3 | 0% |
| Cn1c(N)c(C(=O)COC(=O)c2ccc3c(c2)OCCO3)c(=O)n(C)c1=O | -1.5% |
| COc1cc(NC(=O)c2ccc(COc3ccccc3Br)o2)cc(OC)c1OC | 56.6% (active) |
| CCC(C)NCC(O)COCc1ccc(Cl)cc1 (stereo not drawn) | 9.9% |
| O=C(CN(CCc1ccccc1)C(=O)CNS(=O)(=O)c1ccccc1)NCC1CCCO1 (stereo not drawn) | -10.5% |
| CCOc1cccc2c1OC1(C)CC2NC(=O)N1c1cccc(F)c1 (stereo not drawn) | -12.1% |
| O=C(OCCN1CCOCC1)c1cccnc1 | 0.3% |
| O=C1c2ccccc2-c2nccnc21 | -15.6% |
| COC(=O)C1=C(C)OC(N)=C(C#N)C1c1ccc(OC)c(OC)c1OC (stereo not drawn) | -14.9% |
| COc1ccc(Cl)cc1C(=O)N1CCN=C1SC | -11.2% |
| O=C(NC1c2ccccc2-c2ccccc21)N1CCOCC1 | 1.5% |
| COc1cc(C(=O)Nc2ccc(NC(=O)c3ccco3)nc2)cc(OC)c1OC | -2.5% |
| CCCC(=O)Nc1cc(OC)c(OC)cc1C(=O)O | 6.8% |
| CCCOCCOC(=O)C1=C(C)NC(=O)NC1c1cc(Cl)c(O)c(OC)c1 (stereo not drawn) | -9.1% |
| CCNc1nc(N2CCCCC2)nc(-n2nnc(C(=O)OCC)c2C)n1 | -22.1% |
| CC(=O)N(Cc1cc2ccc(C)c(C)c2n2nnnc12)C1CCCC1 | -3.5% |
